{"source": "PubChem BioAssay (NCATS)", "key": {"[1]": {"tested_on": "Zika virus NS2B-NS3 protease (unlinked complex)", "assay": "Primary screen GU Rhodamine qHTS for Zika virus inhibitors: Unlinked NS2B-NS3 protease assay (AID 1347159); also: nearly all actives have a fitted effect of over 60% in size", "method_in_brief": "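Enzyme 25 nM in Tris-HCl pH 8.0 + 0.01% Tween 20; compounds up to 114 microM, 15 min RT dark; + Rhod110 substrate 1.5 microM; read t0 and 15 min; delta fluorescence → % inhibition → 4-parameter Hill fit.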"}, "[2]": {"tested_on": "Zika virus NS2B-NS3 protease (linked construct)", "assay": "Primary screen NINDS Rhodamine qHTS for Zika virus inhibitors (AID 1347160); also: nearly all actives have a fitted effect of over 55% in size", "method_in_brief": "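Enzyme (25 nM, linked NS2B-NS3) was preincubated 15 min with compound in 10 mM Tris-HCl pH 8.0, 0.01% Tween 20. Rhodamine110 substrate (1.5 microM) was then added and fluorescence read at start and after 15 min.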"}}, "note": "Inconclusive results are not listed. Where a call stands in place of a potency, no number is given. Calls of active or inactive are those of the source. Calls follow the shape of the dose curve; as a rule, active = well fitted inhibition curve with a large enough effect; inconclusive = small, poorly fitted or top-dose-only effect; inactive = no such curve, though single readings can be large or run the other way."}
{"molecule": "NC(=O)[C@H]1CCCCc2c1[nH]c1ccc(Cl)cc21", "values": [{"measurement": "Potency", "setting": "[1]", "result": "inactive"}, {"measurement": "Potency", "setting": "[2]", "result": "inactive"}]}
{"molecule": "C=C1[C@H]2CC[C@]3(O)[C@@](CC[C@@H]4[C@](C)(C(=O)O)CCC[C@]43C)(C2)[C@H]1OC(=O)/C(C)=C\\C", "values": [{"measurement": "Potency", "setting": "[1]", "result": "inactive"}, {"measurement": "Potency", "setting": "[2]", "result": "inactive"}]}
{"molecule": "C/C=C1\\[C@H](O[C@@H]2O[C@H](CO)[C@@H](O)[C@H](O)[C@H]2O)OC=C(C(=O)OC)[C@H]1CC(=O)OC", "values": [{"measurement": "Potency", "setting": "[1]", "result": "inactive"}, {"measurement": "Potency", "setting": "[2]", "result": "inactive"}]}
{"molecule": "C[C@@H]1CC[C@]2(C)C3(C)CC[C@@]2(OC3=O)[C@@]12C[C@H](c1ccoc1)OC2=O", "values": [{"measurement": "Potency", "setting": "[1]", "result": "inactive"}, {"measurement": "Potency", "setting": "[2]", "result": "inactive"}]}
{"molecule": "COc1ccc(C(OC2OC(CO)C(O)C(O)C2O)C(C)O)cc1", "note": "(stereo unspecified)", "values": [{"measurement": "Potency", "setting": "[1]", "result": "inactive"}, {"measurement": "Potency", "setting": "[2]", "result": "inactive"}]}
{"molecule": "FC(F)(F)c1cc(C(F)(F)F)c2ccc3nc(-c4nnco4)cn3c2n1", "values": [{"measurement": "Potency", "setting": "[1]", "result": "inactive"}, {"measurement": "Potency", "setting": "[2]", "result": "inactive"}]}
{"molecule": "CC(=O)c1c(C)cc(O[C@@H]2O[C@H](CO)[C@@H](O)[C@H](O)[C@H]2O)cc1O", "values": [{"measurement": "Potency", "setting": "[1]", "result": "inactive"}, {"measurement": "Potency", "setting": "[2]", "result": "inactive"}]}
{"molecule": "CC1=C2C(=O)O[C@@H](c3ccoc3)[C@]2(C)CCC1", "values": [{"measurement": "Potency", "setting": "[1]", "result": "inactive"}, {"measurement": "Potency", "setting": "[2]", "result": "inactive"}]}
{"molecule": "C=C1C(=O)OC2/C=C(\\C)CC/C=C(\\C(=O)O)CC/C=C(\\C)CCC12", "note": "(stereo unspecified)", "values": [{"measurement": "Potency", "setting": "[1]", "result": "inactive"}, {"measurement": "Potency", "setting": "[2]", "result": "inactive"}]}
{"molecule": "CCC(CC)n1ccc2c(C(=O)NCc3c(C)cc(C)[nH]c3=O)cc(C#N)cc21", "values": [{"measurement": "Potency", "setting": "[1]", "result": "inactive"}, {"measurement": "Potency", "setting": "[2]", "result": "inactive"}]}
{"molecule": "CN(C)C/C=C/C(=O)Nc1ccc(C(=O)Nc2cccc(Nc3ncc(Cl)c(-c4c[nH]c5ccccc45)n3)c2)cc1", "values": [{"measurement": "Potency", "setting": "[1]", "result": "inactive"}, {"measurement": "Potency", "setting": "[2]", "result": "inactive"}]}
{"molecule": "COC(=O)C1=CO[C@@H](O[C@@H]2O[C@H](CO)[C@@H](O)[C@H](O)[C@H]2O)[C@@H]2[C@@](C)(O)[C@@H](O)C[C@]12O", "values": [{"measurement": "Potency", "setting": "[1]", "result": "inactive"}, {"measurement": "Potency", "setting": "[2]", "result": "inactive"}]}
{"molecule": "O=C(NCC(=O)N1CC[C@H](NC2CCC(O)(c3ccc(-c4ncccn4)cn3)CC2)C1)c1cccc(C(F)(F)F)c1", "note": "(stereo partly specified)", "values": [{"measurement": "Potency", "setting": "[1]", "result": "inactive"}, {"measurement": "Potency", "setting": "[2]", "result": "inactive"}]}
{"molecule": "CC1CCC2(C)C(CC(O)C(O)C23CO3)C1(C)CCC1=CC(=O)OC1O", "note": "(stereo unspecified)", "values": [{"measurement": "Potency", "setting": "[1]", "result": "inactive"}, {"measurement": "Potency", "setting": "[2]", "result": "inactive"}]}
{"molecule": "OC[C@H]1O[C@@H](Oc2ccc3c(c2)OC[C@H]2c4cc5c(cc4O[C@@H]32)OCO5)[C@H](O)[C@@H](O)[C@@H]1O", "values": [{"measurement": "Potency", "setting": "[1]", "result": "inactive"}, {"measurement": "Potency", "setting": "[2]", "result": "inactive"}]}
{"molecule": "CC1(C)O[C@]23C[C@H]1C[C@H](OC(=O)c1ccoc1)[C@]2(C)[C@@H](OC(=O)c1ccoc1)CCC3(C)O", "note": "(stereo partly specified)", "values": [{"measurement": "Potency", "setting": "[1]", "result": "inactive"}, {"measurement": "Potency", "setting": "[2]", "result": "inactive"}]}
{"molecule": "C[C@@H]1O[C@@H](O[C@H]2[C@H](O[C@H]3CC[C@@]4(C)C(CC[C@]5(C)C4CC=C4[C@@H]6CC(C)(C)CC[C@]6(C(=O)O)CC[C@]45C)[C@]3(C)CO)OC[C@H](O)[C@@H]2O)[C@H](O)[C@H](O[C@@H]2OC[C@@H](O)[C@H](O)[C@H]2O)[C@H]1O", "note": "(stereo partly specified)", "values": [{"measurement": "Potency", "setting": "[1]", "result": "inactive"}, {"measurement": "Potency", "setting": "[2]", "result": "inactive"}]}
{"molecule": "C=CC(C)(O)CO[C@@H]1O[C@H](CO)[C@@H](O)[C@H](O)[C@H]1O", "note": "(stereo partly specified)", "values": [{"measurement": "Potency", "setting": "[1]", "result": "inactive"}, {"measurement": "Potency", "setting": "[2]", "result": "inactive"}]}
{"molecule": "C/C(=C/CO)CC[C@@H]1[C@@]2(C)CCC[C@](C)(C(=O)O)C2CC[C@@]1(C)O", "note": "(stereo partly specified)", "values": [{"measurement": "Potency", "setting": "[1]", "result": "inactive"}, {"measurement": "Potency", "setting": "[2]", "result": "inactive"}]}
{"molecule": "OC[C@H]1O[C@@H](n2cnc3c(NCc4ccc(O)cc4)ncnc32)[C@H](O)[C@@H]1O", "values": [{"measurement": "Potency", "setting": "[1]", "result": "inactive"}, {"measurement": "Potency", "setting": "[2]", "result": "inactive"}]}
{"molecule": "CCN[C@@H]1C[C@H](N)[C@@H](O[C@H]2OC(CN)=CC[C@H]2N)[C@H](O)[C@H]1O[C@H]1OC[C@](C)(O)[C@H](NC)[C@H]1O", "values": [{"measurement": "Potency", "setting": "[1]", "result": "inactive"}, {"measurement": "Potency", "setting": "[2]", "result": "inactive"}]}
{"molecule": "CN1C(=O)c2ccccc2-n2c(nc3ccccc3c2=O)/C1=C/c1ccccc1", "values": [{"measurement": "Potency", "setting": "[1]", "result": "inactive"}, {"measurement": "Potency", "setting": "[2]", "result": "inactive"}]}
{"molecule": "CC(C)=CC/C=C(/C)[C@H]1CC[C@]2(C)[C@@H]1[C@H](O)CC1[C@@]3(C)CC[C@H](O)C(C)(C)[C@@H]3[C@@H](O[C@@H]3O[C@H](CO)[C@@H](O)[C@H](O)[C@H]3O[C@@H]3O[C@@H](C)[C@H](O)[C@@H](O)[C@H]3O)C[C@]12C", "note": "(stereo partly specified)", "values": [{"measurement": "Potency", "setting": "[1]", "result": "inactive"}, {"measurement": "Potency", "setting": "[2]", "result": "inactive"}]}
{"molecule": "OCCc1ccc(O[C@@H]2O[C@H](CO)[C@@H](O)[C@H](O)[C@H]2O)c(O)c1", "values": [{"measurement": "Potency", "setting": "[1]", "result": "inactive"}, {"measurement": "Potency", "setting": "[2]", "result": "inactive"}]}
{"molecule": "COc1cc(/C=C/C(=O)O[C@H]2[C@H](O)[C@@H](CO)O[C@@]2(CO)O[C@H]2O[C@H](COC(=O)c3ccc(O)cc3)[C@@H](O)[C@H](O)[C@H]2O)cc(OC)c1OC", "values": [{"measurement": "Potency", "setting": "[1]", "result": "inactive"}, {"measurement": "Potency", "setting": "[2]", "result": "inactive"}]}
{"molecule": "Cc1onc(-c2ccccc2)c1C(=O)N[C@@H]1C(=O)N2[C@@H]1SC(C)(C)[C@@H]2C(=O)O", "values": [{"measurement": "Potency", "setting": "[1]", "result": "inactive"}, {"measurement": "Potency", "setting": "[2]", "result": "inactive"}]}
{"molecule": "CCCOc1ccn2c(C(C)=O)cc(-c3ccccc3S(C)(=O)=O)c2c1", "values": [{"measurement": "Potency", "setting": "[1]", "result": "inactive"}, {"measurement": "Potency", "setting": "[2]", "result": "inactive"}]}
{"molecule": "CC(C)c1nc(N(C)S(C)(=O)=O)nc(-c2ccc(F)cc2)c1/C=C/[C@@H](O)C[C@@H](O)CC(=O)O", "values": [{"measurement": "Potency", "setting": "[1]", "result": "inactive"}, {"measurement": "Potency", "setting": "[2]", "result": "inactive"}]}
